Records with an inconclusive call do not appear. Activity calls are given as the source filed them. Rule for the calls: active = hit-call score of the fitted dose curve at least 0.9, where 1 is the maximum; inconclusive = response in the unintended direction; inactive = score below 0.9.

For 40 compounds, outcome results are on record in PubChem BioAssay (EPA / NIEHS).

A short description of this assay: Tanguay_ZF_120hpf_YSE_legacy: (Legacy) Oregon State University Tanguay Lab 120 Hour Post-fertilization zebrafish Assay for Yolk Sac Edema (AID 2283634). How it is done:
Tanguay_ZF_120hpf_legacy is a whole embryo, multiplexed endpoint assay using zebrafish larvae exposed for 120 hours post fertilization on a 96-well plate.Tanguay_ZF_120hpf_YSE_legacy is one of one assay component(s) measured or calculated from the Tanguay_ZF_120hpf_legacy assay. It is designed to make measurements of zebrafish development as detected with brightfield microscopy of developing zebrafish embryos.Data from the assay component Tanguay_ZF_120hpf_YSE_legacy was analyzed into 1 assay endpoints. This assay endpoint, Tanguay_ZF_120hpf_YSE_legacy, was analyzed in the positive analysis fitting direction relative to DMSO as the negative control and baseline of activity. Using a type of morphology reporter, gain-of-signal activity can be used to understand changes in developmentals as they relate to the whole embryo. To generalize the intended target to other relatable targets, this assay endpoint is annotated to the zebrafish development intended target family, where the subfamily is extra-embryonic membrane development.
Zebrafish husbandry: Tropical 5D wild-type adult zebrafish were housed in at an approximate density of 1000 per 100 gallon tank at the Sinnhuber Aquatic Research Laboratory, Oregon State University, Corvallis, OR. Each tank was kept at standard laboratory conditions of 28C on a 14-h light/10-h dark photoperiod in fish water consisting of reverse osmosis water supplemented with a commercially available salt (Instant Ocean). Spawning funnels were placed into the tanks the night prior, and embryos were collected and staged. To increase bioavailability, the chorion was enzymatically removed using pronase (63.6mg/ml, >/= 3.5U/mg, Sigma-Aldrich: P5147) at 4 hours post fertilization (hpf) using a custom automated dechorionator.Chemical exposures: Six hpf dechorionated embryos were placed 1 embryo per well in a 96-well plate prefilled with 90 ul of EM using automated embryo placement systems (AEPS). Ten microliters of each row of dilution plate 2 was added to 2 exposure plates. The final DMSO concentration used was 0.64% (vol/vol). Thirty-two embryos were also exposed to 5uM trimethyltin chloride (positive control). Plates were sealed to prevent evaporation and foil covered to reduce light exposure and kept in a 28C incubator. Embryos were statically exposed until 120 hpf. At 24 hpf, embryos were assessed for photomotor response using a custom photomotor response analysis tool (PRAT) and for developmental toxicity endpoints (MO24: mortality at 24 hpf, DP: developmental progression, SM: spontaneous movement, and NC: notochord distortion). At 120 hpf, locomotor activity was measured using Viewpoint Zebralab and assessed for 18 endpoints. Zebrafish acquisition and analysis program (ZAAP), a custom program designed to inventory, acquire, and manage zebrafish data, was used to collect developmental endpoints as either present or absent (i.e., binary responses were recorded). If mortality occurred for an embryo (at either 24 or 120 hpf), the non-mortality endpoints were not measured.
Regarding `CCN(CC)CCOc1ccc(C(=C(Cl)c2ccccc2)c2ccccc2)cc1`, the outcome was inactive. Regarding `Cc1ccc(C(C)(C)C)c(O)c1`, the result was inactive.

With `OCC(CO)n1cnc(-c2ccc(F)cc2)c1-c1ccnc(Oc2ccccc2)n1`, the compound was called inactive. On to `NCCOCCOCCN`, for which the compound was classed as inactive. As to `COC(=O)CCC(=O)OC`, the outcome was inactive. Regarding `CCCCCCCCCCCCCCCCO`, the outcome was inactive. As to `CO[C@@H]1COCC[C@@H]1N[C@@H]1CC[C@@](C(=O)N2CCc3ncc(C(F)(F)F)cc3C2)(C(C)C)C1`, the result was inactive. Regarding `CCCCCCCC(=O)OC`, the compound was classed as inactive.

As to `O=C1NC(=O)C(c2ccccc2)(c2ccccc2)N1`, the compound was classed as inactive.

In the case of `CC(C)(C)c1ccccc1`, the outcome was inactive. For `O=C(O)c1cccnc1`, the outcome was inactive.

In the case of `CC(=O)CC(c1ccccc1)c1c(O)c2ccccc2oc1=O` (stereo not given), the compound was called inactive. Turning to `CC(=O)S[C@H](C(=O)N[C@H]1Cc2ccccc2[C@H]2CCC[C@@H](C(=O)O)N2C1=O)C(C)C`, the call was inactive. On to `Cc1cc(SC2=C(O)C[C@@](CCc3ccc(N)cc3)(C(C)C)OC2=O)c(C(C)(C)C)cc1CO`, for which the outcome was inactive.

Consider `CCOCCOCCO`, for which the compound was called inactive. Turning to `CCCCCCC(CCCCCCCCCCC(=O)OCC(COC(C)=O)OC(C)=O)OC(C)=O` (stereo not given), the compound was called inactive. For the compound `CC(=O)OCC(COC(C)=O)OC(C)=O`, the compound was called inactive. The result for `O=C(NS(=O)(=O)/C=C/c1cccs1)c1ccc(F)cc1Br` reads “inactive”; that for `C/C=C/c1ccc(OC)cc1`, “inactive”; that for `Cc1c(C)c2c(c(C)c1O)CCC(C)(COc1ccc(CC3SC(=O)NC3=O)cc1)O2` (stereo not given), “inactive”. Regarding `CCCCCCC(C=O)=Cc1ccccc1`, the call was inactive. On to `Cc1cn([C@H]2C=C[C@@H](CO)O2)c(=O)[nH]c1=O`, for which the compound was called inactive. On to `C#CC(O)C(CC)CCCC` (stereo not given), for which the compound was classed as inactive. As for `CCCCCCCCCC[N+](C)(C)[O-]`, the call was inactive. For the compound `O=C(N[C@@H](c1ccccc1)[C@@H]1CCCCN1)c1cccc(C(F)(F)F)c1Cl`, the result was inactive. As for `O=[Si]=O`, the result was inactive.

With `O=C(O)c1[nH]n(-c2ccc(S(=O)(=O)O)cc2)c(=O)c1N=Nc1ccc(S(=O)(=O)O)cc1`, the compound was called inactive. In the case of `Cc1cc(Cc2ccc(N)c(C)c2)ccc1N`, the compound was called inactive.

As for `CN(C)CCCN(C)CCCN(C)C`, the compound was classed as inactive.

On to `CS(=O)(=O)c1ccc([C@@H](C[C@H]2CCC(=O)C2)C(=O)Nc2cnccn2)cc1Cl`, for which the result was inactive.

In the case of `CC(=O)OC1CC(C)OC(C)O1` (stereo not given), the call was inactive. Take `CC1=C(C)S(=O)(=O)CCS1(=O)=O`: the call was inactive. In the case of `CCCC[C@H]1CN(CC2CCOCC2)C(=O)OC12CCN(C1(C)CCN(C(=O)c3c(C)ncnc3C)CC1)CC2` it was “inactive”; in that of `N[C@@H](Cc1c[nH]c2ccccc12)C(=O)O`, “inactive”; in that of `O=C(O)CC(O)(CC(=O)O)C(=O)O`, “inactive”. `CCCCC(CC)CO` (stereo not given): the call was inactive. As to `COc1ccc(C(=O)Nc2nc3ccccc3c(NCc3ccccc3)c2C#N)cc1`, the call was inactive. For `NC(=Nc1ccccc1)Nc1ccccc1`, the outcome was inactive.

In the case of `CC(N)=O`, the result was inactive. As to `Cn1cnc2c1c(=O)[nH]c(=O)n2C`, the compound was called inactive.
